Experimental data taken from PubChem BioAssay AID1224921 (Broad Institute, 2016).
Among all 1,400 compounds or so, about 350 (25%) were called active. Not shown: some 2% with an inconclusive outcome. How the calls were made is not given here. Not all results are given here. Potency and affinity values are given separately.

Experiment: inhibitors of Clostridioides difficile proliferation – 4-point retest, confirmation (AID 1224921);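 further: plate controls were DMSO wells for no effect and levofloxacin 16 µg/mL wells for full effect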
Settings: Clostridioides difficile clinical isolate growth, OD600, 24 h, active compounds read low; at 30 µM unless noted

Max activity, inactive:
CCC(=O)Nc1ccc2c(c1)OC[C@@H](C)N(CC1CCCCC1)C[C@@H](C)[C@@H](OC)CN(C)C2=O -9.08% [at 8 µM], COc1cccc(NC(=O)N[C@H]2C=C[C@H](CC(=O)Nc3ccc(-c4ccccc4)cc3)O[C@@H]2CO)c1 43%, C[C@H]1CN([C@@H](C)CO)S(=O)(=O)c2ccc(C3=CCCCC3)cc2O[C@H]1CN(C)Cc1ccncc1 40.6%, C[C@H]1CN([C@@H](C)CO)C(=O)c2cc(/C=C/c3ccccc3)cnc2O[C@@H]1CN(C)C(=O)CN(C)C -3.88% [at 0.5 µM], C[C@H](CO)N1C[C@H](C)[C@@H](CN(C)Cc2cccnc2)Oc2cc(C3=CCCCC3)ccc2S1(=O)=O 29%, N#C[C@@H]1[C@@H](c2ccc(C#Cc3ccccc3F)cc2)[C@H](CO)N1C(=O)C1CCCCC1 38.8%, C[C@@H]1CN([C@@H](C)CO)C(=O)c2c(c3ccccc3n2C)-c2ccccc2CO[C@H]1CN(C)S(=O)(=O)c1cccc(C#N)c1 31.4%, O=C(C[C@@H]1C[C@H]2c3cc(NC(=O)Nc4ccc(C(F)(F)F)cc4)ccc3O[C@H]2[C@@H](CO)O1)NCc1ccc(Cl)cc1 -9.79% [at 8 µM], C[C@@H]1CN([C@H](C)CO)S(=O)(=O)c2ccc(C3=CCCCC3)cc2O[C@H]1CN(C)Cc1ccncc1 -20.4% [at 1.95 µM], CN1C(=O)c2cc(NC(=O)c3ccc(C(F)(F)F)cc3)ccc2OC[C@H]2O[C@H](CC(=O)NCc3ccc4c(c3)OCO4)CC[C@H]21 -12.1% [at 0.5 µM], C[C@@H]1CN([C@@H](C)CO)C(=O)c2cc(C#C[C@@H](C)O)cnc2O[C@@H]1CN(C)Cc1ccc(-c2ccccc2)cc1 27.9%, CCCNC(=O)[C@@H]1[C@@H](CO)[C@@H]2Cn3c(cccc3=O)[C@H]1N2C(=O)NCCC -6.96%, CO[C@@H]1CN(C)C(=O)c2cc(NC(=O)Nc3cccc(Cl)c3)ccc2OC[C@H](C)N(C(=O)Nc2c(C)noc2C)C[C@H]1C -9.85%, COC(=O)[C@H]1[C@H](CO)[C@H]2Cn3c(ccc(-c4cccc(F)c4)c3=O)[C@H]2N1S(C)(=O)=O 23.4%, COC(=O)[C@@H]1[C@@H](CO)[C@@H]2Cn3c(ccc(-c4cccc(F)c4)c3=O)[C@@H]2N1C(C)=O 11.6% [at 8 µM], COCC1CC(c2ccccc2)OC(c2ccc(NC(=O)CCCCCCC(=O)O)cc2)O1 (stereo unspecified) 17.9%
